MITF inh = human MITF inhibition, primary screen; inhibition, % at 2.6 µM; AlphaScreen MITF homodimerization, bead proximity signal; actives 0.91% (n = 650,000); O75030; in the data active means inhibition above about 50%;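 further: 0% = vehicle wells with protein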
GPR151 ag = activators of human GPR151. Q8TDV0. PathHunter beta-arrestin GPR151 cells, luminescence. activation, % at 11.2 µM. actives 1% (n = 650,000). AID 1508602; in the data active means activation above about 4.9%;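 further: 0% = median of compound wells and 100% = cells with positive control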
Target sequence (Q8TDV0 whole entry, looked up): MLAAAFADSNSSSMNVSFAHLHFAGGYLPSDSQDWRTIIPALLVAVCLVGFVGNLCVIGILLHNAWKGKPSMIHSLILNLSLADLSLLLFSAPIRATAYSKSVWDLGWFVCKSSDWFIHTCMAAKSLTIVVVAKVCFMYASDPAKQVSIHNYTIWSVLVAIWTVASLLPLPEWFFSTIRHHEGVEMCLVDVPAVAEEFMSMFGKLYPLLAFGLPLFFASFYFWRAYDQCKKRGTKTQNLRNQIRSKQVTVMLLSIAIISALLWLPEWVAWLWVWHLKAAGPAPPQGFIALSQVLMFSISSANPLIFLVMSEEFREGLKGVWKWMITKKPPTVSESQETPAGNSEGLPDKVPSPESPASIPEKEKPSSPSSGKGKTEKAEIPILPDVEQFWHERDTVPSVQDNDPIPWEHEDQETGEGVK
FBW7 act = human FBW7 E3 ligase activation, primary screen; normalized activity (activation), % at 26.1 µM; actives 0.13% (n = 650,000); AID 1259310; AlphaScreen FBW7–phospho-cyclin E peptide binding, activator screen; Q969H0; in the data active means normalized activity above about 1.9%;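 further: purified mutant Fbw7 with reduced substrate affinity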
TEAD-YAP inh = TEAD-YAP interaction inhibition; HEK-TIYL cells, TEAD-Gal4/YAP UAS-luciferase luminescence; inhibition, % at 9.12 µM; actives 1.4% (n = 640,000); in the data active means inhibition above about 32%;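 further: 0% = median of test compound wells and 100% = reference inhibitor wells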
MITF confirm = human MITF inhibition, confirmation. shares compounds with MITF inh. AlphaScreen MITF homodimerization, biotin/His-MITF beads. inhibition, % at 2.6 µM. actives 16% (n = 4,700);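 active means inhibition above a cutoff derived from the DMSO control wells, cut at about 28% in these data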;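 further: 0% = MITF dimer wells with DMSO only; inhibitors lower the bead chemiluminescence by keeping MITF from dimerizing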
AlphaScreen DR = AlphaScreen optical interference, dose response counter-screen | shares compounds with MITF inh | AlphaScreen optical interference counterscreen, cell-free | IC50, µM | actives 6% (n = 480); call rule not given here
AS interf ctr = AlphaScreen optical interference, counter-screen | shares compounds with MITF inh | LysRS AlphaScreen counterscreen, signal interference, triplicate | inhibition, % at 2.6 µM | actives 7.6% (n = 4,700) | AID 1259376;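 active means inhibition above a cutoff derived from the DMSO control wells, cut at about 30% in these data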
GPR151 confirm = confirmation of human GPR151 activators | shares compounds with GPR151 ag | GPR151 PathHunter beta-arrestin cells, luminescence, 90 min; % of EA-reagent control over plate median | activation, % at 11.2 µM | 6,700 tested, under 10 active | AID 1508609;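 active means mean percent activation across replicates above the confirmation screen cutoff of 4.91%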
GPR119 counter = counter-screen for GPR151 activators: effect on human GPR119. shares compounds with GPR151 ag. GPR119 PathHunter beta-arrestin cells, luminescence, 90 min; 0 = compound-well median, 100 = enzyme-acceptor control. activation, % at 11.2 µM. actives 0.3% (n = 6,700);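 active means mean percent activation in the counterscreen above 29.09%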;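 further: counterscreen on off-target GPR119 to flag nonselective hits from the GPR151 activator screen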
The depositor's hits bear a star; . = no result given; ! = not active in a repeat. Compounds with a hit are over-represented: about 3.4% of the library has one in this group of screens.

SMILES	MITF inh	GPR151 ag	FBW7 act	TEAD-YAP inh	MITF confirm	AS interf ctr	others
O=c1c2ccccc2nc(SCc2ccccc2Cl)n1CCN1CCOCC1	2.8	0.8	0.0	9.2	.	.
CCN(CC)CCCNc1ncnc2sccc12	8.8	2.1	-0.1	3.7	.	.
O=C(NCc1nnc(SCC(=O)N2N=C(c3cccs3)CC2c2ccc(F)cc2)n1-c1ccccc1)c1cccs1 (configuration not stated)	8.2	0.4	0.1	14.1	.	.
O=C(OC1(C(F)(F)F)C(=O)Nc2cc3c(cc21)OCO3)c1ccc(Cl)nc1 (configuration not stated)	81.4*	0.4	-0.3	-3.2	70.6*	-24.8	AlphaScreen DR=>7.12
CCOc1ccc(CN2CCN(Cc3cc(OC)ccc3OC)CC2)cc1	79.0*	-1.1	0.3	5.5	7.7	22.3
O=[N+]([O-])c1ccccc1CN1CCN(c2ccccn2)CC1	54.4*	-0.1	0.1	8.4	1.3	-3.3
Cc1cc(OCCNCCN)ccc1C(C)C	-6.8	-0.8	-0.1	4.1	.	.
O=C(Cc1ccccc1)OCc1ccc(-c2ccc(Br)cc2)o1	-10.6	-1.5	0.1	-16.9	.	.
O=C(C1CCCN(Cc2cccc([N+](=O)[O-])c2)C1)N1CCc2ccccc2C1 (configuration not stated)	51.1*	-0.1	-0.4	8.3	9.3	17.3
COC(=O)C1=C(C)N(CCc2ccc(OC)c(OC)c2)C(=O)/C1=C\c1ccc(F)cc1	-6.6	-0.1	-0.1	-8.4	.	.
C/C=C/c1ccc(OCCCCN2CCN(CC)CC2)c(OC)c1	74.2*	-1.7	-0.1	6.6	7.5	12.6
O=C(O)CCC(=O)N1CCSc2ccccc21	8.1	-0.2	0.0	5.0	.	.
O=C(CNCc1cccnc1)Nc1ccc2c(c1)OCO2	58.6*	-0.1	0.0	0.0	1.9	7.5
c1ccc(CN2CCC(NCc3ccncc3)CC2)cc1	62.5*	-1.0	0.0	-0.8	8.0	12.9
CCOc1ccc(NC(=O)CSc2nc3sc(C(=O)OC)c(C)c3c(=O)n2N)cc1	13.2	-0.3	0.1	1.4	.	.
CN(C)CCn1nnnc1SCC1=C(C(=O)O)N2C(=O)[C@@H](NC(=O)Cc3csc(N)n3)[C@H]2SC1	68.3*!	-1.8	0.3	3.1	87.2*	24.7	AlphaScreen DR=4.93*
CC(=O)c1cccc(OCCCCN2CCN(C)CC2)c1	55.0*	5.1*	-0.2	7.5	3.2	15.8	GPR151 confirm=0.2;GPR119 counter=6.2
CCCS(=O)(=O)N1CCN(Cc2cc(OC)c(O)c(OC)c2)CC1	55.6*	-1.5	0.3	2.0	-2.0	10.9
CC(C)=CC(=O)Nc1nnc(Cc2ccccc2)s1	84.1*	-0.8	-0.4	-3.3	11.2	14.3
Cc1ccccc1CN1CCN(CCOCCO)CC1	69.1*	0.2	-0.1	-4.5	0.3	2.1
COc1ccc(C(=O)N2CCN(Cc3ccc(OC)c(OC)c3)CC2)cc1	24.5	-1.6	-0.4	-5.6	.	.
O=C(CSc1cccc[n+]1[O-])Nc1ccccc1	-8.8	1.3	-0.2	-9.6	.	.
Cc1c(C#N)c(O)n(CCO)c(=O)c1N=Nc1ccccc1C(=O)O	16.3	-1.5	0.1	12.0	.	.
CCN(CC)CCCNC(=O)c1cc([N+](=O)[O-])ccc1Cl	13.8	1.3	0.0	-2.3	.	.
CC(=O)Oc1cc(C(=O)OCC(=O)Nc2ccc(C)cc2)cc(OC(C)=O)c1OC(C)=O	79.7*	0.7	-0.5	-5.3	56.1*	16.2	AlphaScreen DR=>7.02
SMILES	MITF inh	GPR151 ag	FBW7 act	TEAD-YAP inh	MITF confirm	AS interf ctr	others
CCOC(=O)C(NC(=O)c1ccccc1F)(Nc1cc(C)ccn1)C(F)(F)F (configuration not stated)	1.2	-1.4	0.3	7.7	.	.
CCc1nnc2sc(-c3ccc(NC(=O)C(C)(C)C)cc3)nn12	53.8*	0.2	0.4	-28.2	6.4	8.8
CN1C(=N)N(c2nc(N(C)C)nc(N(C)C)n2)CC1=O	-2.9	1.4	-0.1	2.5	.	.
COc1ccc(/C=C(/C#N)c2nc(C3CC3)cs2)cc1OC	3.4	1.3	0.6	-34.6	.	.
CSc1ncccc1C(=O)N1CCc2nnc(C)n2CC1	-6.7	-0.1	-0.1	-8.0	.	.
COc1ccc(OC)c(CN2CCN(S(=O)(=O)c3ccc(F)cc3)CC2)c1	58.1*	-0.5	0.9	4.6	11.8	17.6
O=C(c1cccc(Nc2nc(-c3ccccc3)c3cc(Cl)ccc3n2)c1)N1CCOCC1	-1.2	-0.2	-0.1	8.2	.	.
O=C1Nc2ccc(S(=O)(=O)NCc3ccccc3)cc2C1=O	78.9*	6.1*	-0.1	12.0	57.5*	13.0	AlphaScreen DR=>6.08;GPR151 confirm=-0.3;GPR119 counter=-10.0
CCc1ccc(CN2CCN(Cc3cc(OC)c(O)c(OC)c3)CC2)cc1	65.8*	-0.9	0.0	-4.7	50.7*	7.1	AlphaScreen DR=>5.79
CC(=O)N1CCOc2cc(S(=O)(=O)N3CCCCCC3)c(C)cc21	6.5	0.4	0.0	-8.3	.	.
COc1cc(CN2CCCCCC2)cc(OC)c1O	17.6	2.6	0.1	10.0	.	.
Cc1cccc(NS(=O)(=O)c2nc3nc(C)c(C)c(C)n3n2)c1C	8.5	-1.4	-0.1	-7.9	.	.
O=[N+]([O-])c1ccc(N2CCN(Cc3cc(Br)cs3)CC2)cc1	55.6*	1.5	0.1	6.4	4.4	5.7
CCOC(=O)N1CCN(C(=O)C2CCN(C/C(C)=C/c3ccccc3)CC2)CC1	57.9*	6.6*	0.1	1.7	11.3	12.2	GPR151 confirm=-0.4;GPR119 counter=7.1
COc1ccc(C2C(C(=O)OCC3CCCO3)=C(C)NC3=C2C(=O)CC(c2cccs2)C3)c(OC)c1OC (configuration not stated)	-14.4	-1.1	0.0	10.3	.	.
COc1cccc(CN2CCN(Cc3ccccc3[N+](=O)[O-])CC2)c1	63.9*	-1.0	-0.3	1.1	1.3	6.5
C=CCn1c2ccccc2c2nnc(SCC(=O)Nc3ccc(OC(F)(F)F)cc3)nc21	9.5	-0.3	0.1	19.6	.	.
N#Cc1c(NC(=O)c2cc3ccccc3oc2=O)sc2c1CCCCCC2	37.5	-0.3	-0.1	6.9	.	.
NCC(=O)Nc1c2c(nc3c1CCC3)CCC2	62.0*	0.1	-0.3	1.5	-1.0	-0.1
O=C(COc1ccccc1[N+](=O)[O-])NC(=S)Nc1ccccc1N1CCOCC1	2.5	-0.6	0.1	-6.8	.	.
